Values without a mark were called inactive. Inconclusive results are not listed. Where a call stands in place of a potency, no number is given. The source made the active and inactive calls. Unless noted, the call rests on the fitted dose curve; in most records, active means well fitted curve in the direction sought with a large enough effect in the repeat runs; inconclusive means weak or mixed curves; inactive means no such curve, though single readings can be large; an effect the other way counts as inactive or inconclusive.
What was measured:
[1] = qHTS assay to identify small molecule HDAC inhibitors (AID 1259364); further: nearly all actives have a fitted effect of over 45% in size; further: potency means the concentration at half of the fitted maximal effect
Outline: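 Wild-type HCT-116 cells, plated overnight at 37 C, exposed to compounds 2 hr at 37 C; luminogenic HDAC-Glo substrate then added 30 min at room temperature. Luminescence reports relative endogenous class I/II HDAC activity.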

[2] = qHTS assay to identify small molecule HDAC inhibitors - cell viability counter screen (AID 1259365); further: series mostly up to about 92 µM; nearly all actives have a fitted effect of over 50% in size
Outline: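 HCT-116 (wild type), 1,500 cells/well, overnight 37C/5% CO2; compound in DMSO 2hr; CellTiter-Glo 30min RT; luminescence read.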

[3] = qHTS assay to identify small molecule agonists of the sonic hedgehog signaling (Shh) pathway - cell viability counter screen (AID 1259366); further: nearly all actives have a fitted effect of over 50% in size
Outline: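 CellTiter-Fluor fluorescence read-out, 1 hr at 37C, added after 23hr compound exposure. Cells: 3T3 Gli1-Luc, an NIH/3T3 clone with stably integrated Gli1-Luc reporter, plated 4hr before compound.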

[4] = qHTS assay to identify small molecule antagonists of the sonic hedgehog signaling (Shh) pathway - cell viability counter screen (AID 1259367); further: nearly all actives have a fitted effect of over 55% in size
Outline: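 After a 4 hr settling period, 3T3 Gli1-Luc cells were treated with DMSO-dissolved chemicals and conditioned medium, kept 24 hr at 37C in 5% CO2, and assayed for viability by CellTiter-Fluor fluorescence following 1 hr reagent incubation.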

[5] = qHTS assay to identify small molecule antagonists of the sonic hedgehog signaling (Shh) pathway (AID 1259369; calls by dose curve; further: nearly all actives have a fitted effect of over 45% in size; further: potency means the concentration at half of the fitted maximal effect)
Outline: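 NIH/3T3-derived Gli1-Luc reporter cells plated 4 h, dosed with compound, then stimulated with conditioned medium for 24 h at 37 C. Firefly luciferase luminescence read after 30 min with detection reagent at room temperature.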

[6] = qHTS assay to identify small molecule agonists of the androgen receptor (AR) signaling pathway in the presence of an antagonist - cell viability counter screen (AID 1259379);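 further: MDA-kb2 human breast cancer cells carrying an MMTV luciferase reporter; series mostly up to about 92 µM; nearly all actives have a fitted effect of over 25% in size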
Outline: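 MDA-kb2 cells (MMTV-luciferase, AR/GR), 3,000/well, 5 h attachment, then 3.0 µM nilutamide (final) and compounds at 15 concentrations. Viability by CellTiter-Fluor fluorescence after 16 h at 37 °C, 0% CO2, in the reporter wells.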

[7] = qHTS assay to identify small molecule agonists of the estrogen receptor beta (ER-beta) signaling pathway - cell viability counter screen (AID 1259380); further: nearly all actives have a fitted effect of over 30% in size
Outline: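 ER-beta-UAS-bla HEK293T cells in medium with 2% charcoal-stripped FBS, pre-incubated 6 hr, then treated 16 hr at 37C. Cytotoxicity read in the same wells by CellTiter-Glo luminescence after 30 min at room temperature.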

[8] = qHTS assay to identify small molecule antagonists of the estrogen receptor beta (ER-beta) signaling pathway - cell viability counter screen (AID 1259382); further: series mostly up to about 92 µM; nearly all actives have a fitted effect of over 55% in size
Outline: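 ER-beta-UAS-bla HEK293T cells in 2% charcoal-stripped FBS medium, treated with compound plus 1 nM 17-beta-estradiol for 16 h at 37C. Viability read by CellTiter-Glo luminescence after 30 min at room temperature in the same wells.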

[9] = biological target: Estrogen receptor (Homo sapiens) (UniProt P03372); experiment: qHTS assay to identify small molecule agonists of the estrogen receptor alpha (ER-alpha) signaling pathway in the presence of an antagonist (AID 1259383; calls by dose curve; further: top concentration of the series differs between compounds; nearly all actives have a fitted effect of over 15% in size)
Outline: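 VM7Luc4E2 cells express endogenous full-length ER-alpha with an ERE-luciferase reporter and were hormone-deprived for 5 days. Compounds at 15 concentrations were added with 10.0nM ICI-182,780 for 22hr at 37C. Luminescence was read with ONE-Glo.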

[10] = qHTS assay to identify small molecule agonists or antagonists of the thyroid stimulating hormone receptor (TSHR) signaling pathway - wild type cell line counter screen (AID 1259384; calls by dose curve)
Outline: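 Wild-type HEK293 cells were plated 18 h at 37 C/5% CO2, pin-dosed with compound plus Ro20-1724 medium, held 30 min at room temperature, then given cAMP-d2 and anti-cAMP-cryptate; fluorescence was read after 1 h. Fifteen concentrations, triplicate.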

[11] = biological target: Thyrotropin receptor (Homo sapiens) (UniProt P16473); experiment: qHTS assay to identify small molecule antagonists of the thyroid stimulating hormone receptor (TSHR) signaling pathway (AID 1259385; calls by dose curve; further: nearly all actives have a fitted effect of over 20% in size)
Outline: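 TSHR-HEK293 cells were plated and held 18 h at 37C/5% CO2, then given compound plus Ro20-1724 and stimulated with TSH at 1.5 ng/mL final. After 30 min at room temperature, cAMP was detected with cAMP-d2/anti-cAMP-cryptate (1 h) by fluorescence.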

[12] = qHTS assay to identify small molecule agonists of the estrogen receptor alpha (ER-alpha) signaling pathway in the presence of an antagonist - cell viability counter screen (AID 1259386);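 further: series mostly up to about 92 µM; cells exposed to compounds for 22 h at 37 °C before the viability read; nearly all actives have a fitted effect of over 30% in size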
Outline: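 Cell viability in VM7Luc4E2 cells (endogenous full-length ER-alpha) measured by CellTiter-Fluor fluorescence in the same wells as the luciferase screen. Cells pre-cultured 5 days in charcoal-stripped serum, then treated 22 h with compounds at 15 concentrations plus 10.0nM ICI-182,780.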

[13] = biological target: Progesterone receptor (Homo sapiens) (UniProt P06401); experiment: qHTS assay to identify small molecule agonists of the progesterone receptor (PR) signaling pathway (AID 1346784; calls by dose curve; further: nearly all actives have a fitted effect of over 30% in size; further: potency means the concentration at half of the fitted maximal effect)
Outline: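 HEK 293T PR-UAS-bla reporter cells, 2% charcoal-stripped FBS; 6 hr settle at 37C/5% CO2, compound (DMSO) 16 hr, LiveBLAzer B/G FRET substrate 2 hr RT, fluorescence intensity read.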

[14] = biological target: Progesterone receptor (Homo sapiens) (UniProt P06401); experiment: qHTS assay to identify small molecule antagonists of the progesterone receptor (PR) signaling pathway (AID 1346795; active means well fitted inhibition curve with a large enough effect in the signal ratio in the repeat runs, not every such curve was filed as active; the % refers to the signal ratio; further: potency means the concentration at half of the fitted maximal effect)
Outline: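 Beta-lactamase reporter, HEK293T PR-UAS-bla line; 2% charcoal-stripped FBS; 6 hr pre-incubation, 37C/5% CO2. Compound + R5020 1 nM final, 16 hr. LiveBLAzer B/G FRET substrate, 2 hr RT; fluorescence intensity read.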

[15] = qHTS assay to identify small molecule antagonists of the progesterone receptor (PR) signaling pathway - cell viability counter screen (AID 1346798); further: series mostly up to about 92 µM; nearly all actives have a fitted effect of over 50% in size
Outline: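 Luminescence readout (CellTiter-Glo, 30 min, RT) of viability in PR-UAS-bla HEK293T cells exposed to compound and R5020 agonist for 16 hr at 37C, 5% CO2; run in the same wells as the beta-lactamase reporter read.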

[16] = qHTS assay to identify small molecule agonists of the progesterone receptor (PR) signaling pathway - cell viability counter screen (AID 1346799; calls by dose curve; further: nearly all actives have a fitted effect of over 45% in size)
Outline: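 HEK293T PR-UAS-bla, 3,000 cells/well, 2% charcoal-stripped FBS; 6 h settle, compound 16 h at 37C/5% CO2; LiveBLAzer 2 h RT, then CellTiter-Glo 30 min RT, luminescence read.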

[17] = qHTS assay to identify small molecule antagonists of the TGF-beta/Smad signaling pathway - cell viability counter screen (AID 1346824); further: nearly all actives have a fitted effect of over 50% in size
Outline: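 SBE-bla HEK 293T cells were plated overnight at 37 C, then given compounds in DMSO plus TGF-beta1 (added as 0.25 ng/mL solution) for 5 hr. After the bla read, CellTiter-Glo was added to the same wells and luminescence read after 30 min at room temperature.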

[18] = qHTS assay to identify small molecule agonists of the sonic hedgehog signaling (Shh) pathway (AID 1259368; calls by dose curve;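 further: NIH/3T3-derived 3T3Gli1-Luc cells carrying a stable Gli1-driven firefly luciferase reporter; series mostly up to about 92 µM; nearly all actives have a fitted effect of over 15% in size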)
Outline: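 NIH/3T3-derived 3T3Gli1-Luc cells with stably integrated Gli1-driven firefly luciferase, 2,000 cells/well, compounds added after 4 hr. Incubated 24 hr at 37C, 5% CO2; luminescence read after 30 min with luciferase reagent at room temperature.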

[19] = biological target: Estrogen receptor beta (Homo sapiens) (UniProt Q92731); experiment: qHTS assay to identify small molecule antagonists of the estrogen receptor beta (ER-beta) signaling pathway (AID 1259378; active means well fitted inhibition curve with a large enough effect in the signal ratio in the repeat runs, not every such curve was filed as active; the % refers to the signal ratio)
Outline: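 ER-beta-UAS-bla HEK293T (GripTite) cells in 2% charcoal-stripped FBS medium were preincubated 6 hr at 37C, dosed with compound, then stimulated with 1 nM E2 (final) for 16 hr; beta-lactamase reporter read by B/G FRET fluorescence after 2 hr substrate loading.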

[20] = biological target: Estrogen receptor beta (Homo sapiens) (UniProt Q92731); experiment: qHTS assay to identify small molecule agonists of the estrogen receptor beta (ER-beta) signaling pathway (AID 1259377; active means well fitted activation curve with a large enough effect in the signal ratio in the repeat runs, not every such curve was filed as active; the % refers to the signal ratio)
Outline: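 Beta-lactamase reporter readout: fluorescence of LiveBLAzer B/G FRET substrate after 2 h at room temperature, following 16 h compound treatment of ER-beta-UAS-bla HEK293T cells at 37C in 2% charcoal-stripped FBS medium.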

Chain of Progesterone receptor (Homo sapiens) (P06401 whole entry, looked up): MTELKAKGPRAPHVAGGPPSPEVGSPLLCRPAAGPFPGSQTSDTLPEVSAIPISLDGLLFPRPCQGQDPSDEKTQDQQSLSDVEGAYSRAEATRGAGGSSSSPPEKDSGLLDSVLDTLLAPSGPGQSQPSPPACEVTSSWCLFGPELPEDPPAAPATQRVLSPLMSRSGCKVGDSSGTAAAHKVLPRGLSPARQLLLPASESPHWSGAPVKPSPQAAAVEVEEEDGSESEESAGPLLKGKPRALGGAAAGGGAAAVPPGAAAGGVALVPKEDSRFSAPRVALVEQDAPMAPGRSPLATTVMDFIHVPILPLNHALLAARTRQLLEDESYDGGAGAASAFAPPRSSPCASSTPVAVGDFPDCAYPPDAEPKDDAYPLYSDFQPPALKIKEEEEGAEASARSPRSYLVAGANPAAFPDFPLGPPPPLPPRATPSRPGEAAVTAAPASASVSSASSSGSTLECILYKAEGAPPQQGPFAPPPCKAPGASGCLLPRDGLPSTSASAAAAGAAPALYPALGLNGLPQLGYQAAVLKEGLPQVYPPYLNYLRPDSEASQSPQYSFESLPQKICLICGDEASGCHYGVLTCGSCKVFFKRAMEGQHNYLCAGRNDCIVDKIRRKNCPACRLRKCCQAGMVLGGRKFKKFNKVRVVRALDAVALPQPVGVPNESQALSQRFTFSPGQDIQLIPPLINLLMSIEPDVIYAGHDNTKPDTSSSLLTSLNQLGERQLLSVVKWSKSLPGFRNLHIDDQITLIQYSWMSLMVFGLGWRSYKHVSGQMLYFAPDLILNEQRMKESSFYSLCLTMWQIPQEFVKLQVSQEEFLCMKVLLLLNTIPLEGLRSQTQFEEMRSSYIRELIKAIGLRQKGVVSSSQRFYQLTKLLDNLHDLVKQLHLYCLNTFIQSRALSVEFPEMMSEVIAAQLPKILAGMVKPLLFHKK
Chain of Thyrotropin receptor (Homo sapiens) (P16473 whole entry, looked up): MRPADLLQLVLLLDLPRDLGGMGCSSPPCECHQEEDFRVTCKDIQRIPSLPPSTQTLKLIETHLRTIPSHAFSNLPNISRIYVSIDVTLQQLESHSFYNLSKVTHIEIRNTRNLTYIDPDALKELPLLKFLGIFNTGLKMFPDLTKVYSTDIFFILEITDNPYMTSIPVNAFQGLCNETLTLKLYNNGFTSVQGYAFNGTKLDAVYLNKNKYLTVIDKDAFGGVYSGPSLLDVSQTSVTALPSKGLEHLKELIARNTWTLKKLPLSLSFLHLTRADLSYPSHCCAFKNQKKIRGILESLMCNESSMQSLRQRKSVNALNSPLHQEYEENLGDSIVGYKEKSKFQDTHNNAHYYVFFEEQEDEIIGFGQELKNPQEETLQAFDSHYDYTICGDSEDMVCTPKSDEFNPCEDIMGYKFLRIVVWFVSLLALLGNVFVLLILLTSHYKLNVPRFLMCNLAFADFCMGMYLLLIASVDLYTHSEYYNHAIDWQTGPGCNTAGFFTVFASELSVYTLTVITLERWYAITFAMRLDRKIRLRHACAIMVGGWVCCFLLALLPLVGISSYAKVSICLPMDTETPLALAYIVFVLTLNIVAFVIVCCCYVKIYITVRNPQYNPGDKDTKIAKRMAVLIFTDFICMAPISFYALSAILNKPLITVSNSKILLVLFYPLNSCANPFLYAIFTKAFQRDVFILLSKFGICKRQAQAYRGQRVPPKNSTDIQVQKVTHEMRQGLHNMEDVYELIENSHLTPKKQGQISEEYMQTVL
Chain of Estrogen receptor beta (Homo sapiens) (Q92731 whole entry, looked up): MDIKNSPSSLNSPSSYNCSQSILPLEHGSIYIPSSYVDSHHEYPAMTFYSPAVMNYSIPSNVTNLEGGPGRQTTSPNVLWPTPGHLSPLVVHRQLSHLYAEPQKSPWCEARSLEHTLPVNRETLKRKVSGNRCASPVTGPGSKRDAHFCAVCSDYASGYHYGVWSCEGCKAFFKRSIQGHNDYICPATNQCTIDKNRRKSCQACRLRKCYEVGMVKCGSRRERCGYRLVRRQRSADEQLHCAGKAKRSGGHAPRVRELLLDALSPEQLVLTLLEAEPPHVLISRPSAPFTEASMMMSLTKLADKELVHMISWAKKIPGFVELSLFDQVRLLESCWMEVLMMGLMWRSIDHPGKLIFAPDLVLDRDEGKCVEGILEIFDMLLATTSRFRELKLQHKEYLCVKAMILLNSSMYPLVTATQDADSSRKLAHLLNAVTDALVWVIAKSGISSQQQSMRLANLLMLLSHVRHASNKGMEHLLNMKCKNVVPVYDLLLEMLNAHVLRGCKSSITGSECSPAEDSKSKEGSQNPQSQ
Chain of Estrogen receptor (Homo sapiens) (P03372 whole entry, looked up): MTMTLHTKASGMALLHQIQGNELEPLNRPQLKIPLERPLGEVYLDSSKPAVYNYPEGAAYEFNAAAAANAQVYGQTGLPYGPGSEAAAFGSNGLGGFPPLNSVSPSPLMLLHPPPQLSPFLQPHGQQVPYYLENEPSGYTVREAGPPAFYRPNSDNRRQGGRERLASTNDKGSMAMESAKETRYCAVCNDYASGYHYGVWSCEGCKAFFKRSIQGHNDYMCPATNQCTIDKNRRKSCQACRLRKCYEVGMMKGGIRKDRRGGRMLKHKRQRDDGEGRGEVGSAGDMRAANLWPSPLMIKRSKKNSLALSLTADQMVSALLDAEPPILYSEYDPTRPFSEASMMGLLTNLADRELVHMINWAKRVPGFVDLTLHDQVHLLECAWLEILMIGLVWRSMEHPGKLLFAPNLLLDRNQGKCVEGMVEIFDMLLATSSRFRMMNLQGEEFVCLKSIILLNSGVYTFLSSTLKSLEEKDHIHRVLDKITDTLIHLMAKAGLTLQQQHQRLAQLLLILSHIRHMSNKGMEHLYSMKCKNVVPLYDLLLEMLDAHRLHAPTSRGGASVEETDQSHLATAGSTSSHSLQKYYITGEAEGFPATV

Row | Structure (SMILES) | Potency [1] | outcome [2] | Potency [3] | Potency [4] | Potency [5] | Potency [6] | outcome [7] | outcome [8] | outcome [9] | outcome [10] | outcome [11] | Potency [12] | Potency [13] | Potency [14] | Potency [15] | Potency [16] | outcome [17] | outcome [18] | outcome [19] | Potency [20]
1 | CC(=O)c1ccc(OCC(=O)N2CCCCC2)cc1 | 13.3 µM (active) | inactive | inactive | inactive | inactive | inactive | inactive | inactive | inactive | inactive | inactive | inactive | inactive | inactive | inactive | inactive | inactive |  |  | 
2 | Cc1ccc(C(=O)C(=O)O)cc1C | inactive | inactive | inactive | inactive |  | inactive | inactive | inactive | inactive |  |  | inactive | inactive | inactive | inactive | inactive | inactive |  |  | 
3 | COc1cccc2sc(N)nc12 |  | inactive | inactive | inactive | 24.5 µM (active) | inactive |  | inactive | inactive | inactive | inactive | inactive | 43.5 µM (active) | inactive |  | inactive | inactive | inactive | inactive | 
4 | COCCOCCOCCOC | inactive | inactive | inactive | inactive |  | inactive | inactive | inactive |  |  |  | inactive | inactive | inactive | inactive | inactive | inactive |  | inactive | inactive
5 | CCC(C)(CCC(C)C)C(=O)[O-].CCC(C)(CCC(C)C)C(=O)[O-].[Zn+2] (centres undefined) | inactive | inactive |  | inactive | inactive |  | inactive |  |  |  |  | inactive | inactive | inactive | inactive | inactive |  |  |  | 
6 | O=c1cc(O)c(Cl)c[nH]1 | inactive | inactive | inactive | inactive |  | inactive | inactive | inactive |  |  | inactive | inactive |  |  | inactive | inactive | inactive |  | inactive | inactive
7 | CCCCCCCC/C=C\CCCCCCCC(=O)OC[C@@H](O)[C@H]1OC[C@H](O)[C@H]1O | inactive | inactive | inactive | inactive |  | inactive | inactive | inactive | inactive | inactive | inactive | inactive | inactive | inactive | inactive | inactive |  |  | inactive | inactive
8 | Nc1cc(C(=O)O)ccc1Cl | inactive | inactive | inactive | inactive |  | inactive | inactive |  | inactive |  | inactive | inactive | inactive | inactive | inactive | inactive |  |  | inactive | inactive
9 | CCOC(=O)CCCCCCCCC(=O)OCC | inactive | inactive | inactive | inactive | inactive |  | inactive | inactive | inactive | inactive | inactive | inactive | inactive | inactive | inactive | inactive |  |  | inactive | 
10 | CN(C1CCCCC1)S(=O)(=O)c1ccccc1N | inactive | inactive | inactive | inactive |  | inactive | inactive | inactive |  |  | inactive | inactive | inactive | 17.2 µM (active) | inactive | inactive | inactive |  |  | inactive

Source: PubChem BioAssay (Tox21)
